Here are results for 95 compounds from PubChem BioAssay AID651814 (National Center for Advancing Translational Sciences (NCATS), 2012).

Each structure is given as a SMILES string. The campaign covered roughly 2,100 compounds. About 590 (28%) were called active. Inconclusive results (about 42%) are left out. This is one part of the list. Values without a mark were called inactive. Calls come from the whole dose curve; as a rule, active = well fitted inhibition curve with a large enough effect; inconclusive = small, poorly fitted or top-dose-only effect; inactive = flat fitted curve, though single readings scatter.
Potency is the fitted concentration of half-maximal effect.

DNA dC->dU-editing enzyme APOBEC-3F (Homo sapiens), sequence (Q8IUX4 whole entry, looked up): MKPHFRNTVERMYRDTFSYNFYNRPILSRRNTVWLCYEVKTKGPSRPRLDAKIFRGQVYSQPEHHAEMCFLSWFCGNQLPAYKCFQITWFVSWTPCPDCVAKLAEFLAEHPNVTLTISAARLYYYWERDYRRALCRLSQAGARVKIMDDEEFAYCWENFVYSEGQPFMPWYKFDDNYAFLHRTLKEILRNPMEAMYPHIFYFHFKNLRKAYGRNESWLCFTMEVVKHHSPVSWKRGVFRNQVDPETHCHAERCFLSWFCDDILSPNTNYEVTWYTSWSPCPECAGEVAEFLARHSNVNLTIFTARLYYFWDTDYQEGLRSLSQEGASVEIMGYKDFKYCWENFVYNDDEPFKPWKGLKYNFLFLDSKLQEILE

The assay addresses DNA dC->dU-editing enzyme APOBEC-3F (Homo sapiens) (UniProt Q8IUX4). The assay is described as follows: qHTS for inhibitors of Vif-A3F interactions: Cherry picks.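 For max response: % of control where 0% means no effect; active compounds raise eYFP fluorescence by blocking Vif-driven A3F loss.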 Note: nearly all actives have a fitted effect of over 70% in size. As to conditions: HeLa A3F-eYFP + Vif (tagged APOBEC3F with the HIV-1 protein that degrades it), eYFP fluorescence, 24 h. Summed up: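 Read-out: yellow fluorescence (ex 488 nm, em 500-530 nm) by laser-scanning cytometer after 24 h compound exposure, several concentrations, at 37 deg C. Cells: HeLa line stably co-expressing Vif and C-terminally eYFP-tagged A3F; MG132 served as positive control.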
On the technique in general: Quantitative high-throughput screening tests each substance at several concentrations.
As for `COc1ccc(N/C=C2\C(=O)CCc3c2oc2cc(Cl)c(O)c(Cl)c32)cc1`, the max response was -28.6%.
As to `N#C/C(=C\c1ccc(N2CCOCC2)o1)C(=O)NC1CCCCC1`, the Potency is 15.8 µM (active).
Same read-out and setting: then `CCOC(=O)c1c(Nc2ccc(Cl)cc2)sc(/C=C2\C=Nc3ccccc32)c1O`, with 14.6 µM (active).
Take `O=C(Nc1nc(NC(=O)c2ccco2)n(-c2ccccc2)n1)c1ccccc1`: the max response is -10.5%.
For the compound `N#Cc1c(C(F)(F)F)cc(-c2cccs2)nc1SCC(=O)Nc1cccc(C(F)(F)F)c1`, the Potency is 18.4 µM (active).
As for `Cc1cc(C)cc(Oc2nc(C(F)(F)F)nc3ccccc23)c1`, the max response was -26.3%.
On to `Cn1nnnc1SCc1nc2scc(-c3ccc(Cl)cc3)c2c(=O)[nH]1`, for which the max response was -13.9%.
The same measure, in the same setting: then `CCn1c(SCC(=O)Nc2cccc(O)c2)nc2c1c(=O)n(C)c(=O)n2C`, with 0.997%.
Turning to `Fc1ccc2nc3[nH]c4ccccc4c3nc2c1`, the Potency was 0.994 µM (active).
Same read-out and setting: with `CCN(CC)c1ccc(/C=C(/C#N)c2nc3ccccc3[nH]2)c(OC(C)C)c1` the figure was 2.06 µM (active).
In the case of `NN=C1c2ccccc2C(=O)C1C(=O)C(c1ccccc1)c1ccccc1` (stereo not given), the Potency was 7.9 µM (active).
On the same count and under the same terms, then `CCN(CC)c1ccc2cc(-c3nc4ccccc4n3C)c(=O)oc2c1`, with 4.11 µM (active).
Take `O=C1c2cccc3c([N+](=O)[O-])ccc(c23)C(=O)N1c1ccccn1`: the max response is -0.304%.
On to `Cc1onc(-c2c(F)cccc2Cl)c1C(=O)O/N=C(\N)c1ccc([N+](=O)[O-])o1`, for which the max response was -3.32%.
In the case of `CC(C)(C)C(=O)/C(=C/c1ccc(Cl)cc1)n1cncn1`, the max response is -2.57%.
With `COc1ccc(-c2csc(-c3ccc(O)cc3)n2)cc1`, the max response is -24.3%.
Take `O=[N+]([O-])c1cc(O)c2ncccc2c1`: the max response was -7.28%.
Still for that read-out and setting: with `CC(=O)Nc1cccc(-c2ccnc3c2CC(C)(C(=O)Nc2cccc(C(C)=O)c2)O3)c1` (stereo not given) the figure was -22.1%; with `COc1ccc(N/C=C/c2nc(SC)nnc2C)cc1`, -11.1%.
In the case of `Cc1cc(/C=C2\SC(=S)N(Cc3ccco3)C2=O)c(C)n1-c1ccccc1`, the Potency was 18.4 µM (active).
In the case of `CN1C/C(=C\c2ccc(N3CCOCC3)cc2)C(=O)/C(=C/c2ccc(N3CCOCC3)cc2)C1`, the Potency is 18.4 µM (active).
Consider `Nc1c(C(=O)N/N=C/c2ccccc2Cl)oc2nc(-c3ccccc3)cc(-c3ccco3)c12`, for which the Potency was 2.91 µM (active).
Take `CN(C)C(=O)c1cccc(-c2cnc3c(NC=O)cc(-c4ccccc4F)cn23)c1`: the max response is -4.66%.
In the case of `Cc1ccc(S(=O)(=O)c2cc3ccccc3oc2=Nc2ccc3c(c2)OCO3)cc1`, the max response is -1.94%.
In the case of `CSc1nsc(/C=C/Nc2ccc(C)cc2)c1C#N`, the Potency was 15.8 µM (active).
Consider `COc1ccc2nc(C)cc(SCC(=O)N/N=C/c3cccc4ccccc34)c2c1`, for which the Potency is 11.2 µM (active).
With `ClCc1nc2ccccc2n1Cc1ccccc1`, the Potency is 18.4 µM (active).
For `C=CCn1cc(/C=C/c2cc[n+](C)cc2)c2ccccc21`, the Potency is 2.23 µM (active).
For `C[n+]1ccc(/C=C/c2c[nH]c3ccc(F)cc23)cc1`, the Potency is 16.4 µM (active).
The same measure, in the same setting: with `N#Cc1c(C(F)(F)F)cc(-c2ccco2)nc1SCc1ccccn1` the figure was 10.3 µM (active).
Consider `CCOC(=O)c1c(CC(C)C)csc1/N=C/C1C(=O)CCCC1=O`, for which the max response is -3.21%.
On to `COc1ccc2o/c(=N/NC(=O)c3cccs3)c(C(N)=O)cc2c1`, for which the Potency was 3.96 µM (active).
On to `CNC(=O)C(Sc1nc(C)nc2c1oc1ccccc12)C(C)=O` (stereo not given), for which the max response is -18.1%.
The same measure, in the same setting: with `CC(C)c1ccc(NC(=O)Nc2cnccn2)cc1` the figure was -23.5%.
As for `CCS(=O)(=O)C1=NN2C(=N)/C(=C\c3ccc(SCc4ccco4)o3)C(=O)N=C2S1`, the max response was -0.189%.
With `N#CC1=C(S)N(c2ccc(F)cc2)C2(CCCCC2)NC1=O`, the max response is 2.73%.
Still for that read-out and setting: then `COC(=O)c1c(-c2cccnc2)csc1NC(=O)c1ccc2c(c1)OCO2`, with -11.9%.
`CCOC(=O)C1=C(C)N=c2sc(=Cc3cc(Cl)c(OCC(=O)O)c(Cl)c3)c(=O)n2C1c1cccc(OC)c1` (stereo not given): the Potency was 19.8 µM (active).
As for `CCn1c(CNC(=O)C23CC4CC(CC(C4)C2)C3)nnc1SCC(=O)Nc1ccc(OC)cc1`, the max response is 6.03%.
Take `Cc1sc2nc(SCC(=O)N3CCOCC3)[nH]c(=O)c2c1-c1ccccc1`: the max response was -2.85%.
Turning to `CC(C)n1c(O)c(N=Nc2ccc(Cl)nn2)c2ccccc21`, the Potency was 20.6 µM (active).
Regarding `CC(C)c1ccc(C(=O)NCCCNC(=O)c2cnccn2)cc1`, the max response was 1.42%.
Consider `COc1c(-c2ccc(O)c(O)c2)oc2cc(O)cc(O)c2c1=O`, for which the Potency was 14 µM (active).
Same read-out and setting: then `O=C1c2ccccc2-c2onc3c(N4CCN(C5CCCCC5)CC4)cc(NCCO)c1c23`, with 3.66 µM (active).
As to `COc1ccc(/C=C2/CSC/C(=C/c3ccc(OC)c(OC)c3)C2=O)cc1OC`, the Potency was 5.59 µM (active).
On the same count and under the same terms, then `CCOC(=O)/C=c1\s/c(=C\c2c(OC)ccc3ccccc23)c(=O)n1CC(=O)NCC1CCCO1` (stereo not given), with 14.6 µM (active).
`COCCCNC(=S)N/N=C/c1ccc(OC)cc1`: the max response is -0.494%.
Still for that read-out and setting: then `Cc1ccc(F)c(S(=O)(=O)NC(=O)C2(C)CCN2C(=O)Cc2ccc(Cl)cc2Cl)c1` (stereo not given), with 0.983%; and `COc1cccc(NC(=O)Nc2nc(-c3ccc(OC)c(OC)c3)cs2)c1`, with -25.2%.
For `CCN(CC)c1nc2cc(OC)ccc2cc1C#N`, the max response is -15.5%.
In the case of `O=C(COc1ccccc1)NC(=S)Nc1cccc2c(O)cccc12`, the max response was -15.7%.
The same measure, in the same setting: with `COc1ccc(C)cc1NCc1cc(=O)oc2cc(-c3ccccc3)c(O)cc12` the figure was -18.7%.
Consider `COc1ccccc1OCC(=O)N/N=C/C=C/c1ccc([N+](=O)[O-])o1`, for which the Potency was 10.3 µM (active).
For the compound `CC(=O)c1c(C)[nH]c(C(=O)Nc2ccc(Cl)cc2F)c1C`, the max response is -17.7%.
Same read-out and setting: with `CCS(=O)(=O)N1CCc2cc(C(=O)N3CCN(c4cccc(C(F)(F)F)c4)CC3)ccc21` the figure was -12.8%.
For `COc1ccccc1C(=O)NC(=S)Nc1ccc(NC(=O)c2ccco2)cc1`, the max response is -12.8%.
For the compound `CN1CCC(OC(=O)c2cc3cc(Cl)cc(Cl)c3oc2=O)CC1`, the max response was 3.05%.
For the compound `Cc1ccc(C(=O)CCC(=O)OCC(=O)Nc2ccccc2SCC#N)cc1`, the max response is -8.08%.
Still for that read-out and setting: with `COc1ccc(OC)c(Nc2nc(-c3ccncc3)nc3ccccc23)c1` the figure was -10.6%; with `COc1ccc(CCNC(=O)CC2(CC3=NS(=O)(=O)c4ccccc4N3)CCCC2)cc1OC`, -0.97%.
Take `O=[N+]([O-])c1cc(Cl)c2cccnc2c1O`: the max response was 3.56%.
As to `CCOc1ccc2nc(NC(=O)c3nc(SC(C)C)ncc3Cl)sc2c1`, the max response was -25.8%.
Take `Clc1ccccc1Cn1c(/C=C/c2ccco2)nc2ccccc21`: the max response was -8.9%.
`CCN(CC)c1nc(C=Cc2ccc(N(C)C)cc2)c2nccnc2n1`: the Potency was 1.84 µM (active).
On to `S=C(NCc1ccco1)Nc1ccc(Cl)cn1`, for which the max response was -0.0392%.
In the case of `O=C1[C@@H]2[C@@H](CN3CN(c4ccccc4)N=C(c4ccccc4)[C@@]23c2ccccc2)C(=O)N1c1ccccc1`, the max response was -0.723%.
On the same count and under the same terms, with `COc1ccc(/C=N/n2cc(-c3ccccc3)nc2N)cc1` the figure was -18.9%.
On the same count and under the same terms, then `CCOc1c(Cl)cc(/C=N/NC(N)=S)cc1OC`, with -28.8%.
As for `Cc1sc2nc(CSCC(=O)Nc3ccccc3C#N)[nH]c(=O)c2c1C`, the max response is -12.7%.
Regarding `Cc1[nH]c2ccccc2c1/C=C/c1cc[n+](C)cc1`, the Potency was 1.58 µM (active).
For `CCOC(=O)c1cc2n(c1N)-c1ccccc1C2=O`, the max response was -16.6%.
The same measure, in the same setting: with `C/C(CCC(C)C)=N\NC(=S)NCc1ccccc1` the figure was -4.2%; with `COc1cc(/C=C2\SC(=Nc3cccnc3)NC2=O)cc(OC)c1OC`, -8.17%.
Consider `CSCC[C@H](NC(=O)[C@H](Cc1ccccc1)n1c(=O)[nH]c2ccccc2c1=O)C(=O)N1CCC[C@@H]1C(=O)O`, for which the max response is 1.14%.
Consider `CCCNc1c(F)c(F)c2c(C)c3ccccc3nc2c1F`, for which the Potency is 14 µM (active).
Still for that read-out and setting: with `O=c1c2ccccc2nc(/C=C/c2ccc([N+](=O)[O-])o2)n1CCCO` the figure was 3.26 µM (active).
Regarding `COc1cc(/C=C2\SC(=S)N(NC(=O)c3ccccc3O)C2=O)ccc1O`, the max response was -22.7%.
On to `CCC(=Nc1ccccc1O)C1=C(O)CC(c2ccccc2)CC1=O` (stereo not given), for which the max response is -8%.
Take `O=C(Nc1ccccc1OC(=O)c1ccccc1)c1ccccc1`: the Potency is 17.7 µM (active).
Consider `Cc1ccc2c(/C=C/c3ccc(N(C)C)cc3)ccnc2c1`, for which the Potency is 18.4 µM (active).
Turning to `N#Cc1c(-c2ccc(F)cc2)c(-c2ccc(F)cc2)nn(CCO)c1=O`, the Potency was 7.04 µM (active).
Still for that read-out and setting: then `Cc1ccc2nc3sc(C(=O)N4CCCc5ccccc54)c(N)c3cc2c1`, with 14 µM (active).
`CC1CCN(c2ccc3c(c2)S(=O)(=O)c2cccc(C(=O)NCc4cccc(F)c4)c2C3=O)CC1`: the Potency was 14 µM (active).
Same read-out and setting: then `COc1cccc(-c2ccc3c(N)c(C(=O)c4ccc(Cl)cc4)sc3n2)c1`, with 18.4 µM (active).
As to `N#C/C(=C\c1ccc(-c2ccc(C(=O)O)cc2)o1)c1nc2ccccc2[nH]1`, the max response was 0.542%.
As for `Cc1ccc2c(c1)sc(-c1ccc(N(C)C)cc1)[n+]2C`, the Potency was 18.4 µM (active).
The same measure, in the same setting: then `Cc1ccc(C(=O)NCCn2c(N)c(C#N)c3nc4ccccc4nc32)cc1`, with 23.1 µM (active).
As for `COc1ccc(NC(=O)c2cccc3ccccc23)cc1`, the max response is -30%.
Still for that read-out and setting: with `Cn1ccnc1Sc1nc2ccccc2nc1NS(=O)(=O)c1ccccc1` the figure was -9.48%.
As for `CCN(CC)c1ccc(C=NNc2ccc([N+](=O)[O-])cn2)cc1`, the max response was -25.4%.
Still for that read-out and setting: then `Cc1ccc(NC(=O)CSc2ccccc2NC(=O)c2cccc(Cl)c2)cc1Cl`, with -5.67%.
Regarding `O=C1c2ccccc2C(=O)c2cc(N3CCCCC3)ccc21`, the Potency is 8.86 µM (active).
In the case of `CC(C)CC[n+]1ccccc1/C=C/c1ccc(N(C)C)cc1`, the Potency is 20.6 µM (active).
With `CCc1ccc2c(c1)NC(=O)C2(C)Cc1ccccc1Cl` (stereo not given), the max response was -19.4%.
On to `N#CCC(=O)N/N=C/c1ccc(N2N=C(c3ccccc3)CC2c2ccccc2)cc1` (stereo not given), for which the Potency was 18.4 µM (active).
